# PubChem BioAssay AID990 (National Center for Advancing Translational Sciences (NCATS), 2007)
# The source made the active and inactive calls.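 How the source made its calls: active means compound that made reporter-free parental cells show up as glowing objects under laser imaging, so likely a fluorescent false positive; inactive means the rest.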
# Assay: Parental Cell Counter Screen Assay for Epigenetic Modulators
# Details: parental c127i cells, compound fluorescence imaging, 30 h
# Source text: NIH Molecular Libraries Screening Centers Network [MLSCN] NIH Chemical Genomics Center [NCGC] MLSCN Grant: 1 X01 MH079860-01 Assay Provider: Elisabeth D. Martinez, University of Texas SW Medical Center NCGC Assay Overview: This assay is a counter screen for the Locus Derepression (LDR) assay (PubChem AID 597). The LDR assay detects the derepression of a GFP reporter that is stably integrated in a region of the genome of murine c127i mammary cells that is presumably silenced. Compounds that cause derepression of the locus to express GFP are identified by enumerating GFP positive cells using a laser-scanning microplate cytometer. […] Compounds active in the parental c127i cells are likely fluorescent.
# NCGC Assay Protocol Summary: Two hundred and fifty cells in 5 uL per well were dispensed into black, clear-bottom 1536-well plates. Twenty-three nL compound was transferred to the assay plate and cells were incubated 30 hours at 37 C. Medium was removed, cells were washed two times with PBS, and fluorescent cells were enumerated as objects between the sizes of 20 to 120 um width and depth using a laser-scanning microplate imager (Acumen Explorer Ex3, TTP Labtech).
structure (smiles),measurement,value
CN1CSC(=S)N(C)C1,outcome,inactive
